This is a sample that favours compounds with a hit; in the whole collection about 2.2% have one here.
CHRM1 PAM: positive allosteric modulators of human M1 muscarinic receptor | CHO-K1 hM1, Fluo-8 calcium fluorescence, ACh EC20; 0% = ACh EC20, 100% = maximal ACh | activation, % at 3 µM | 360,000 compounds, 0.088% hits; in the data active means activation above about 19%, passing the limit was not always enough
Target sequence (P11229 whole entry, looked up): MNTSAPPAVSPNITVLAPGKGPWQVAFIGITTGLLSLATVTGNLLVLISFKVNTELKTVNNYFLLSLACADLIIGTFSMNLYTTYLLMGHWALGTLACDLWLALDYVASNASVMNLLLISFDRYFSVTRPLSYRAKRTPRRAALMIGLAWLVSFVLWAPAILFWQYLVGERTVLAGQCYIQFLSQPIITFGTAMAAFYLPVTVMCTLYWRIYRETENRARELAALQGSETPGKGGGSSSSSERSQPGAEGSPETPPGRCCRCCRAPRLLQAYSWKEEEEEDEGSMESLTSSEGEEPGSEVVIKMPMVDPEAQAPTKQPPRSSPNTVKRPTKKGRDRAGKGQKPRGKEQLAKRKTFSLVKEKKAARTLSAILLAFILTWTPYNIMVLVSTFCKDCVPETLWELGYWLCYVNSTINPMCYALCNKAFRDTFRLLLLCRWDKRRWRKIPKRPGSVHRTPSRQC
M4 ag: agonists of human muscarinic M4 receptor (CHRM4). P08173. CHO-K1 hM4/Gqi5, Fluo-8 calcium fluorescence; vehicle 0%, full acetylcholine response 100%. activation, % at 3 µM. 360,000 compounds, 0.14% hits. AID 624127;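 active means activation above the run mean over all test wells plus 3 SD, cut at about 32% in these data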;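 further: peak over basal fluorescence ratio per well then scaled between controls; 0% = DMSO wells and 100% = acetylcholine at EC100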
CHRM4 antagonist: antagonists of human muscarinic M4 receptor (CHRM4); inhibition, % at 3 µM; 360,000 compounds, 0.73% hits; CHO-hM4 cells, ACh EC80, Fluo-8 calcium fluorescence;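 active means inhibition above its plate's cutoff, the mean inhibition of sample wells plus 3 SD, cut at about 27% in these data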;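 further: 0% = acetylcholine EC80 with DMSO and 100% = DMSO without agonist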
M1 ag: agonists of human M1 muscarinic receptor; P11229; CHO-K1 hM1, Fluo-8 calcium fluorescence, agonist mode; 0% DMSO, 100% acetylcholine EC100; activation, % at 3 µM; 360,000 compounds, 0.33% hits; AID 588814;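 active means activation above the run's mean compound activation plus 3 SD, cut at about 16% in these data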;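 further: peak over basal fluorescence ratio within a 140 s kinetic read after compound addition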
CHRM4 PAM: positive allosteric modulators of human muscarinic M4 receptor; 360,000 compounds, 0.4% hits; activation, % at 3 µM; P08173; CHO-K1 hM4/Gqi5, Fluo-8 calcium fluorescence, ACh EC20; 0% = ACh EC20, 100% = maximal ACh; AID 624126;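 active means activation above its plate's cutoff, the mean activation of sample wells plus 3 SD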
M1 antag: antagonists of human M1 muscarinic receptor; CHO-K1 hM1, Fluo-8 calcium fluorescence, ACh EC80 antagonist; inhibition, % at 3 µM; AID 588852; 360,000 compounds, 1.3% hits;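 active means percent inhibition above its own plate's cutoff, namely the mean of that plate's compound wells plus 3 SD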;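 further: peak over basal fluorescence ratio during 140 s after agonist addition; 0% = ACh EC80 plus DMSO and 100% = DMSO alone without agonist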
* = called active by the depositor.

SMILES	CHRM1 PAM	M4 ag	CHRM4 antagonist	M1 ag	CHRM4 PAM	M1 antag
Cc1ccc(C(=O)NC(=S)NNC(=O)c2ccccc2O)cc1	-4.6	0.2	-2.4	-1.4	3.1	8.3
O=C(N/N=C/c1ccco1)c1cc([N+](=O)[O-])cc([N+](=O)[O-])c1	8.0	0.7	-0.7	-4.2	12.3	-4.9
Cc1c(CCOC(=O)CC23CC4CC(CC(C4)C2)C3)sc[n+]1Cc1ccccc1	-21.8	0.1	17.7	-5.0	-17.8	98.9*
CCOc1ccc(NC(=S)N2CCCN(Cc3cc(C)ccc3C)C2)cc1	9.0	5.4	-5.2	-1.8	-5.2	-17.7
CCS(=O)(=O)N1CCC(NC(=O)C(Cc2cccc(OC)c2OC)NC(C)=O)CC1 (configuration not stated)	8.5	1.1	-18.1	-3.4	17.5*	-18.8
COc1cc(/C=C2\SC(=S)N(Nc3ccccc3)C2=O)ccc1O	-10.7	45.2*	27.4*	22.6*	-21.8	23.6
CCCCOc1ccc(C(=O)Nc2ccc(N3CCN(C)CC3)cc2)cc1	-11.5	1.3	-9.4	-4.9	-2.2	5.0
CCC(Sc1nc2ccccc2[nH]1)C(=O)Nc1cc(C)on1 (configuration not stated)	6.2	1.1	7.1	-3.8	6.0	-2.7
O=C(CNC(=O)c1ccc(F)cc1)N/N=C/c1cn[nH]c1-c1ccccc1	8.0	1.0	1.9	2.0	11.1	-7.5
CC(=O)c1ccc(S(=O)(=O)N2CCC(c3nnc(SCCN4CCCC4)n3C)CC2)cc1	-6.4	0.5	11.8	-11.5	-11.0	-2.2
O=C(COc1ccccc1)N1CCN(C(=O)COc2ccccc2)CC1	7.2	0.2	1.5	-3.9	1.5	-11.1
COc1ccc(-n2ncc3c(Nc4cccc(C)c4)ncnc32)cc1	20.0	1.8	-12.6	7.9	19.0*	-11.6
O=C(Nc1ccc(F)cc1F)N1CCCCCC1	13.2	1.1	6.7	-2.0	0.2	-5.1
CN1C(=S)SC(C)(NO)C1(C)C (configuration not stated)	26.3*	0.5	2.4	4.7	20.8	-20.5
Cc1ccc(OCC(=O)Nc2ccc(S(=O)(=O)N3CCCCC3)cc2)c([N+](=O)[O-])n1	-22.0	4.6	1.9	-4.2	-11.5	44.6*
CCCO/N=C1/C(=O)N(c2ccccc2)c2ccccc21	4.1	-1.8	-8.6	-11.5	11.5	-0.8
CC1CCCC(C)N1C(=O)COC(=O)c1cc(F)c(F)cc1Cl (configuration not stated)	-9.2	0.1	7.7	-7.9	-5.7	28.1*
CC(C)(NS(=O)(=O)OCC(Cl)(Cl)Cl)c1ccccc1	-4.8	-0.1	9.3	-9.2	-1.8	6.5
[2H]c1c([2H])c([2H])c(C(=O)c2sc(N3CCCCCC3)nc2-c2ccccc2)c([2H])c1[2H]	-19.1	0.5	16.6	-4.6	-19.1	39.3*
O=C(Cn1cc(C(F)(F)F)ccc1=O)N/N=C/c1ccccc1	-1.9	0.6	-1.8	-3.7	-2.8	6.5
COC(=O)c1cc(S(=O)(=O)N2CCN(c3cccc(C)c3C)CC2)c[nH]1	-21.2	24.0	22.8	0.2	-14.3	34.4*
COc1ccc2cc3cc(C(=O)Nc4ccc5c(c4)OCCO5)oc3nc2c1	-3.1	2.0	1.2	2.3	-0.5	-13.8
CCN(CC)CCOCCOC(=O)C(CC)(CC)c1ccccc1	-20.0	1.3	5.8	-6.1	-11.8	38.0*
Cc1ccc(-c2csc(N(CCCN3CCOCC3)C(=O)c3ccco3)n2)cc1	-14.5	19.9	7.4	-7.5	-7.8	14.9
CS(=O)(=O)Nc1ccc(C(=O)N2CCCCC2)cc1	16.5	3.2	-2.9	13.1	22.7*	-0.5
O=C(Nc1nnc(SCC(=O)N2CCCCC2)s1)c1c(F)cccc1F	28.3*	1.0	-26.4	4.2	5.4	-26.6
Cc1ccc(OCCN2CCN(c3ncnc4sc(C)c(C)c34)CC2)cc1	-10.9	7.9	20.8	-3.7	-3.1	17.3*

Screening data: PubChem, The Scripps Research Institute Molecular Screening Center
